# Compound activity from PubChem BioAssay.
# Arbovirus inh – antivirals against arbovirus infection; arbovirus infection cell-based antiviral screen; inhibition, % at 10 µM; actives 0.37% (n = 200,000); in the data active = inhibition above about 30%
# Autophagy mod – modulators of autophagy; calls only at 10 µM (by protocol); AID 463193; MEF GFP-LC3 puncta imaging; test concentration mostly 10 µM; actives 0.98% (n = 190,000);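 active = percentage of spot-positive cells more than 3 SD above its plate mean, without a fluorescence outlier flag or 80% toxicity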;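 note: spot-positive cell cutoff set from DMSO-treated cells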
# Efa HMGR inh – E. faecalis class II HMG-CoA reductase inhibition | inhibition, % at 10 µM | actives 0.41% (n = 190,000) | purified E. faecalis HMGR, NADPH absorbance 340 nm kinetic | AID 1066;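 active = inhibition above a set limit, the median over all tested compounds plus 3 SD, cut at about 9.5% in these data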;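 note: enzyme runs in reverse so mevalonate oxidation gives rising NADPH absorbance; 0% = complete reaction with DMSO and 100% = background rate lacking mevalonate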
# DTT redox prof – compounds producing H2O2 with reducing agent – biochemical, NIH compound library profiling, artefact control for MLSCN library redox annotation, primary screen. DTT-dependent redox cycling H2O2, phenol red/HRP absorbance; 100% = 100 µM peroxide control, 0% = buffer. activation, % at 10 µM. actives 0.03% (n = 200,000). AID 878;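 active = activation of at least 50% relative to the plate's high and low controls in the primary single-dose screen; inactive = activation below 50%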;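 note: compound incubated with DTT at 0.8 mM final as the reducing agent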
# NCF1 inh – p47phox (human) inhibition; P14598; p47phox/p22phox peptide binding, fluorescence polarization, 2 h; inhibition, % at 24.7 µM; actives 0.53% (n = 220,000); AID 1274;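 active = inhibition above about 30%, limit read from the data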;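 note: 0% = p47phox with labelled peptide and 100% = labelled peptide alone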
# Target sequence (P14598 whole entry, looked up): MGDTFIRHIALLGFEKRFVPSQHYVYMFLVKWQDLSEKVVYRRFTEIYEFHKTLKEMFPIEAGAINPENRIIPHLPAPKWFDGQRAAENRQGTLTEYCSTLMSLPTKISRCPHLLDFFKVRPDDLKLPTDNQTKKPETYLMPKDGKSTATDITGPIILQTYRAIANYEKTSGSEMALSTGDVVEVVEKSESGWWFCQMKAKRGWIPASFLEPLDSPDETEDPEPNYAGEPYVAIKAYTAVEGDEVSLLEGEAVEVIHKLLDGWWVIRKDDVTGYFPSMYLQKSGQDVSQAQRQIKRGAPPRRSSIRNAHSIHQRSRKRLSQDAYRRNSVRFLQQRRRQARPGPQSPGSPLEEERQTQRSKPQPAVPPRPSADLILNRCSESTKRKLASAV
# Ins promoter up – MIN6 insulin promoter up-regulation; MIN6 insulin promoter-GFP reporter, high-content imaging; stronger effect = higher value; z-score at 5 µM; actives 0.3% (n = 190,000); AID 1625;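 active = z-score above 3 at 5 µM with at least 500 cells counted in the well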
# The depositor's hits bear a star; i = inactive; nt = no result given; + = active, no number. Rows were chosen to be rich in hits. Some 2.2% of all compounds tested hit in one or more screens of this group.
SMILES,Arbovirus inh,Autophagy mod,Efa HMGR inh,DTT redox prof,NCF1 inh,Ins promoter up
CCOc1ccc(-c2nnn(CC(=O)NCc3ccc4c(c3)OCO4)n2)cc1,-15,i,-2,1,-5,-0.25
Cc1[nH]c(=O)[nH]c(=O)c1CSCC(=O)OCC(=O)Nc1ccccn1,nt,nt,nt,nt,-5,-0.06
COC(=O)CSc1nc2sc3c(c2c(=O)[nH]1)CCC3,nt,nt,nt,nt,76*,-0.04
COC(=O)c1ccccc1NC(=O)CN1CCC(n2nnc3cc(C(F)(F)F)ccc32)CC1,32*,i,0,0,-1,0.59
Cc1[nH]n(-c2ccccc2)c(=O)c1CCOC(=O)c1cccc(C(F)(F)F)c1,3,i,-3,2,-1,nt
O=C1/C(=C/c2c[nH]c3ccccc23)CCC/C1=C\c1c[nH]c2ccccc12,-24,i,-2,0,-85,4.6*
O=C(Nc1cc2cccc([N+](=O)[O-])c2oc1=O)c1cccs1,-2,i,1,1,-23,0.18
O=C(COc1ccc([N+](=O)[O-])cc1)Nc1ccc(C(=O)Nc2ccccc2C(=O)O)cc1,28,i,3,0,48*,-0.3
CC(C)Oc1ccc(/C=N/NC(N)=S)cc1,-10,i,2,0,-16,0.3
CC(C)(C)CC(C)(C)NC(=O)/C=C/C(=O)O,nt,nt,nt,nt,-1,1.1
O=C(c1cccs1)N1CCc2c([nH]c3ccccc23)C1c1ccc(Cl)cc1 (centres undefined),-6,i,8,-6,31*,-0.12
CCOC(=O)C1(CCCc2ccccc2)CCN(C2CCSCC2)CC1,30*,i,0,0,-8,-1.9
Cc1ccccc1N1C(=O)c2sc3nc4c(c(=O)n3c2C1=O)CCC4,6,i,2,0,69*,-0.04
CCOC(=O)COc1cc(-n2c(=S)[nH]c3cc(OC)c(OC)cc3c2=O)c(Cl)cc1Cl,-16,i,-4,-1,37*,0.77
O=C(N/N=C/c1ccccc1C(=O)O)c1cc(-c2ccc3c4c(cccc24)CC3)n[nH]1,-15,i,13*,0,-14,-1.7
CCCNS(=O)(=O)c1cc(Cl)ccc1OC,-7,i,-4,0,-3,-0.7
Cc1ccc(Nc2nc(N/N=C/c3c[nH]c4ccccc34)nc(N3CCOCC3)n2)cc1,-42,i,-2,1,0,-1.4
CC1CN(C)C(C)c2c1oc1ccc([N+](=O)[O-])cc21 (centres undefined),-12,+,-1,0,-3,-0.23
Cc1ccc(N2C(=O)c3ccc(C(=O)N4CCN(Cc5ccccc5)CC4)cc3C2=O)cc1,nt,nt,nt,nt,-8,nt
COc1cc2oc(=O)ccc2c(OC)c1CC(O)C(C)(C)O (centres undefined),nt,nt,nt,nt,-5,nt
COc1ccc(-c2cc(C(F)F)n3ncc(C(=O)Nc4ccc(C(=O)N5CCOCC5)cc4)c3n2)cc1,-2,+,0,2,-7,-0.87
CCn1cc(/C=N/NC(=O)COc2cccc3cccnc23)c2ccccc21,-1,i,-1,0,41*,0.17
O=C1c2ccccc2C(=O)N1CCN1CCCCC1,0,i,19*,1,-16,0.92
C=C(C)CNC(=S)Nc1cccc(S(=O)(=O)NC2=NCCC2)c1,6,i,1,0,-5,-0.13
Cc1cccc2cc(CN(Cc3ccco3)S(=O)(=O)c3ccc4c(c3)OCCO4)c(=O)[nH]c12,2,+,0,-1,-6,-0.03
Cc1c2c(n3c(nc4ccccc43)c1C#N)N(CCN(C)C)CC2,7,i,-8,-1,-12,-0.12
CCOC(=O)Cn1c(=O)c(-c2ccccc2NC)nc2ccccc21,-4,i,-2,0,39*,-0.08
COc1ccc(CNC(=O)COC(=O)Cc2ccc(Cl)cc2Cl)cc1,-2,i,-11,1,2,0.18
CCOC(=O)C1(CCc2ccccc2)CCN(C(=O)c2cnc(C)cn2)CC1,2,i,0,1,-10,nt
